High-throughput results: PubChem BioAssay, National Center for Advancing Translational Sciences (NCATS)
Shown is part of a subset that was picked to be rich in hits.
NTMT1 inhibitor = Primary qHTS for Inhibitors of N-terminal methyltransferase 1 (NTMT1): MTaseGlo Assay; actives 2.5% (n = 59,000); N-terminal Xaa-Pro-Lys N-methyltransferase 1 (Homo sapiens), Q9BV86; Potency, µM (highest dose often 114 µM), without a hit: at the top dose activity change, negative = inhibition, usual class: inhibitors; NTMT1 MTase-Glo SAH luminescence, purified enzyme;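 further: potency means the concentration at half of the fitted maximal effect; plate controls were DMSO vehicle for no effect and no enzyme for full effect; nearly all actives have a fitted effect of over 65% in size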
FH mod = Identification of activators of human fumarate hydratase by quantitative high-throughput screening; FH coupled MDH/diaphorase resazurin fluorescence, 15 min; Potency, µM (series often up to 79.9 µM), for inactives: at the highest dose activity change, negative = inhibition, actives largely listed as inhibitors; actives 0.22% (n = 54,000); AID 1347055, 2019; further: potency means the concentration at half of the fitted maximal effect; on the % scale 0 is the no-effect control and ±100 the full control effect; the screen sought activators but most active calls are inhibition curves; nearly all actives have a fitted effect of over 45% in size
CLK4 inh-1 = Confirmation Assay for Inhibitors of CDC-like Kinase 4 (Kinase-Glo Assay): SAR round 2; shares compounds with NTMT1 inhibitor; actives 90% (n = 90); Potency, µM (doses to about 76.9 µM), without a hit: at the top dose activity, negative = inhibition, usual class: inhibitors; recombinant Clk4, Kinase-Glo ATP luminescence, 4.5 h
CLK4 inh-2 = Kinase Inhibition Study on Inhibitors of CDC-like Kinase 4 (Reaction Biology data): SAR round 2. shares compounds with NTMT1 inhibitor. Reaction Biology kinase assay, 10 uM ATP. Potency, µM, hits mostly inhibitors. actives 100% (n = 65); calls by dose curve
DYRK1A RBC = Kinase Inhibition Study on Inhibitors of Dyrk1a (Reaction Biology data); shares compounds with NTMT1 inhibitor; Reaction Biology kinase assay, 10 uM ATP; actives 90% (n = 65); AID 504424, 2011; Potency, µM, actives largely listed as inhibitors;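 active means compounds that showed inhibition of Dyrk1a and received a fitted potency; inactive means compounds that showed no inhibition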
CLK2 inh = Kinase Inhibition Study on Inhibitors of CDC-like Kinase 2 (Reaction Biology data); Potency, µM, actives largely listed as inhibitors; shares compounds with NTMT1 inhibitor; actives 90% (n = 65); Reaction Biology kinase assay, 10 uM ATP;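 active means compound that inhibits Clk2 kinase in the dose series, with an IC50 potency reported; inactive means no inhibition seen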
CLK3 RBC = Kinase Inhibition Study on Inhibitors of CDC-like Kinase 3 (Reaction Biology data). AID 504428, 2011. recombinant CLK3 kinase assay, 10 uM ATP. shares compounds with NTMT1 inhibitor. Potency, µM, hits mostly inhibitors. actives 40% (n = 65);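 active means compounds that inhibited Clk3 enough in the ten-dose series to give a half-maximal potency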
DYRK1B inh = Kinase Inhibition Study on Inhibitors of Dyrk1b (Reaction Biology data) | Potency, µM, most hits filed as inhibitors | AID 504429, 2011 | actives 80% (n = 65) | shares compounds with NTMT1 inhibitor | Recombinant Dyrk1b kinase assay, 10 uM ATP;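 active means compounds whose dose response shows an inhibitor phenotype against the kinase Dyrk1b; inactive means compounds showing no inhibitor phenotype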
CLK1 RBC = Kinase Inhibition Study on Inhibitors of CDC-like Kinase 1 (Reaction Biology data); recombinant Clk1 kinase assay, 10 uM ATP; actives 90% (n = 65); AID 504430, 2011; shares compounds with NTMT1 inhibitor; Potency, µM, actives largely listed as inhibitors;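 active means compounds that block the splicing kinase Clk1 enough to give a fitted half-inhibition concentration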
NNMT inh = Counterscreen qHTS for Inhibitors of N-terminal methyltransferase 1 (NTMT1): NNMT MTaseGlo assay; Potency, µM (doses to about 57.1 µM), for inactives: top-dose activity, negative = inhibition, actives largely listed as inhibitors; actives 10% (n = 120); shares compounds with NTMT1 inhibitor; NNMT MTase-Glo luminescence, SAH detection; AID 1645878, 2021
Target sequence (P40261 whole entry, looked up): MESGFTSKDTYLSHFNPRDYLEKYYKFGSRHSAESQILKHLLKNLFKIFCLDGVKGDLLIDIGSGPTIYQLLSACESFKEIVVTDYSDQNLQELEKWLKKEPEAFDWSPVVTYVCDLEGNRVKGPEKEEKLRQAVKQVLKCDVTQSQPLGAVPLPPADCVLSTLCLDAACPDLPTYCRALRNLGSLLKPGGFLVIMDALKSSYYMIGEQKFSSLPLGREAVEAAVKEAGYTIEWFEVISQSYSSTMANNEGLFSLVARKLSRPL
Active calls of the source: *; i = inactive; ? = inconclusive; · = no result shown; [ ] = remark or other dose. Unless noted, the call rests on the fitted dose curve; in most records, active means well fitted curve in the direction sought with a large enough effect; inconclusive means small, poorly fitted or top-dose-only effect, or another doubt; inactive means no such curve, though single readings can be large; an effect the other way counts as inactive or inconclusive.

SMILES | NTMT1 inhibitor | FH mod | CLK4 inh-1 | NNMT inh | others
OCc1ccc(-c2ccc3ncnc(NCC4CCCO4)c3c2)o1 (centres undefined) | · | · | · | · | CLK4 inh-2=13*;DYRK1A RBC=i;CLK2 inh=i;CLK3 RBC=i;DYRK1B inh=45µM*;CLK1 RBC=50µM*
C[C@@H]1O[C@@H](O[C@H]2CC[C@@]3(C)C(CC[C@]4(C)C3CC=C3[C@@H]5CC(C)(C)CC[C@]5(C(=O)O[C@@H]5O[C@H](CO)[C@@H](O)[C@H](O)[C@H]5O)CC[C@]34C)[C@]2(C)CO)[C@H](O)[C@H](O[C@@H]2O[C@H](CO)[C@@H](O)[C@H](O)[C@H]2O)[C@H]1O (some centres undefined) | ? | -2%[20.6 µM] | · | ·
COc1ccc2c(c1O)OC[C@H]1c3ccc(O)cc3O[C@@H]21 | ? | -6% | · | ·
O=C(O)c1ccc(-c2ccc3ncnc(NCC4CCCO4)c3c2)o1 (centres undefined) | -4% | · | 0.82µM* | · | CLK4 inh-2=3.4*;DYRK1A RBC=30µM*;CLK2 inh=20µM*;CLK3 RBC=i;DYRK1B inh=12µM*;CLK1 RBC=44µM*
c1nc(N2CCNCC2)c2cc(-c3ccc4c(c3)OCO4)ccc2n1 | ? | · | 0.58µM* | ·
Nc1nc(NCc2ccc(-c3cccnc3)cc2)c2ccccc2n1 | -3%[57.5 µM] | · | · | ·
CN(C)C/C=C/C(=O)Nc1cc2c(Nc3ccc(F)c(Cl)c3)ncnc2cc1OC1CCOC1 (centres undefined) | 6.3µM* | 16% | · | ?
COc1cc2ncnc(Nc3ccc(NC(=O)c4ccccc4)cc3)c2cc1OC | 16% | -9% | · | ·
Nc1cccc([S+](=O)([O-])N2CCCN([S+](=O)([O-])c3cccc(N)c3)CC2)c1 | 12% | · | · | ·
O=C(O)c1ccc(-c2ccc3ncnc(NCc4nccs4)c3c2)o1 | 0%[57.5 µM] | · | 0.92µM* | · | CLK4 inh-2=1.9*;DYRK1A RBC=41µM*;CLK2 inh=27µM*;CLK3 RBC=i;DYRK1B inh=18µM*;CLK1 RBC=39µM*
O=[S+]([O-])(Nc1nccs1)c1ccc(NCc2cc(Cl)cc(Br)c2O)cc1 | -11% | · | · | ·
